Test results reported in the supplement of paper PMC13380429.
Unmarked numbers belong to inactive results.

System: Vero E6 infected with SARS-CoV-2
Assay: SARS-CoV-2 infection rate relative to infected DMSO; higher = more infection, active = 60 or less
Conditions: 24 h

First: O=C(NC[C@H](O)CN1CCc2ccccc2C1)c1cc(NC2COC2)ncn1 (10 µM)
Second: S=C(NCc1ccc2c(c1)OCO2)N1CCN(c2ncnc3c2oc2ccccc23)CC1 [amuvatinib] (0.833333 µM)
The SARS-CoV-2 infection rate of the first is higher: 100% for the first, 92.5% for the second.

Going from `N#Cc1c(N)nc(SCc2csc(-c3ccc(Cl)cc3)n2)c(C#N)c1-c1ccc(OCCO)cc1` [capadenoson] (10 µM) to `Cn1cc(CCn2cnc(-c3cnn(C)c3)c2-c2ccc(C#N)cc2)cn1` (10 µM), the SARS-CoV-2 infection rate falls from 115% to 97%.

First: CCc1nc(C)ccc1O [emoxipin] (10 µM)
Second: CCOC(=O)Nc1nc2ccccc2[nH]1 [lobendazole] (10 µM)
The SARS-CoV-2 infection rate of the first is lower: 99.5% for the first, 101% for the second.

Going from `CC(C)[C@H]1c2ccc(F)cc2CC[C@@]1(CCN(C)CCCc1nc2ccccc2[nH]1)OC(=O)C1CC1` (0.833333 µM) to `O=C(c1ccc(F)cc1)C1CCN(CCCCc2ccccc2)CC1` [4-(4-fluorobenzoyl)-1-(4-phenylbutyl)-piperidine] (10 µM), the SARS-CoV-2 infection rate rises from 98% to 110%.

First: CN1CCN(Cc2ccc(-c3cnc4[nH]cc(-c5ccc6[nH]ccc6c5)c4c3)cc2)CC1 (0.833333 µM)
Second: c1ccc(-c2ccc(CNc3nc(-c4ccccn4)nnc3-c3ccccc3)cc2)cc1 (10 µM)
The SARS-CoV-2 infection rate of the first is lower: 61% for the first, 114% for the second.

Going from `CCOC(=O)COc1ccc2c(=O)cc(-c3ccccc3)oc2c1` [efloxate] (10 µM) to `O=c1cc(-c2ccc(O)cc2)oc2cc(O)cc(O)c12` [apigenin] (10 µM), the SARS-CoV-2 infection rate rises from 96.5% to 104%.

Compared with `COc1cc2c(cc1O)C(CCc1ccc(Cl)cc1)N(C)CC2` (stereo not given) (10 µM), `Oc1cc2c(c(Cl)c1O)CCNCC2c1ccccc1` (stereo not given) (10 µM) is higher in SARS-CoV-2 infection rate: 72% for the first, 97.5% for the second.

First: CCCC[C@H]1C(=O)N(c2ccccc2)N(c2ccc(O)cc2)C1=O [oxyphenbutazone] (0.833333 µM)
Second: CC[C@H](NC(=O)c1c(O)c(-c2ccccc2)nc2ccccc12)c1ccccc1 [talnetant] (10 µM)
The SARS-CoV-2 infection rate of the first is lower: 102% for the first, 117% for the second.

`C[C@H](CCC(=O)NCCS(=O)(=O)O)[C@H]1CC[C@H]2[C@@H]3[C@H](O)C[C@@H]4C[C@H](O)CC[C@]4(C)[C@H]3C[C@H](O)[C@]12C` [taurocholate] (10 µM) and `CC[C@H](/C=C/[C@@H](C)[C@H]1CC[C@H]2[C@@H]3CC=C4C[C@@H](O)CC[C@]4(C)[C@H]3CC[C@]12C)C(C)C` [Stigmasterol (Stigmasterin)] (10 µM) are the same in SARS-CoV-2 infection rate: 116% for the first, 116% for the second.

First: CC(=O)Nc1ccc(CC(=O)O)cc1 [actarit] (10 µM)
Second: CC(C)(Oc1ccc(Cl)cc1)C(=O)N1CSCC1C(=O)O (stereo not given) [timofibrate] (10 µM)
The SARS-CoV-2 infection rate of the first is lower: 99.5% for the first, 106% for the second.

First: Cc1ncc(C[n+]2csc(CCOP(=O)(O)OP(=O)(O)O)c2C)c(N)n1 [thiamine-pyrophosphate] (10 µM)
Second: COc1cc2nc(N3CCN(C(=O)COc4c(OC)cccc4C(C)C)CC3)nc(N)c2cc1OC (10 µM)
The SARS-CoV-2 infection rate of the first is higher: 105% for the first, 92.5% for the second.

First: Nc1nc(O)c2nc(Br)n([C@@H]3O[C@@H]4COP(=O)(O)O[C@H]4[C@H]3O)c2n1 [8-bromo-cGMP] (10 µM)
Second: NS(=O)(=O)c1cccc2c1c([N+](=O)[O-])cc1nc(O)c(O)nc12 (10 µM)
The SARS-CoV-2 infection rate of the first is lower: 97% for the first, 104% for the second.

First: CCN(CC)CCOCCOC(=O)C(CC)(CC)c1ccccc1 [oxelaidin] (10 µM)
Second: CCCCOc1ccc(OCCCN2CCOCC2)cc1 [pramoxine] (10 µM)
The SARS-CoV-2 infection rate of the first is lower: 73.5% for the first, 106% for the second.

Compared with `CC(=O)Nc1nc2c(Oc3cc(-c4ccc(C(F)(F)F)cc4)ncn3)cccc2s1` (10 µM), `Cc1c(NC(=O)c2cc3c(s2)CCCC3)cccc1-c1cn(C)c(=O)c(Nc2ccc(C3C(=O)N(C)CCN3C)cc2)n1` (stereo in doubt) (10 µM) is lower in SARS-CoV-2 infection rate: 108% for the first, 69% for the second.

First: Sc1nc2ccccc2s1 [benzo[d]thiazole-2(3H)-thione] (10 µM)
Second: Nn1cnc2cc3ccccc3cc2c1=O [centazolone] (10 µM)
The SARS-CoV-2 infection rate of the first is lower: 104% for the first, 116% for the second.

First: NC[C@@H](O)CC(=O)O [aminohydroxybutyric-acid] (10 µM)
Second: O=C(CCCCCCCC(=O)NCCO)NCCO [adelmidrol] (10 µM)
The SARS-CoV-2 infection rate of the first is lower: 92% for the first, 105% for the second.

First: CO[C@H]1O[C@@H]2O[C@@]3(C)CC[C@H]4[C@H](C)CC[C@@H]([C@H]1C)[C@@]24OO3 [artemether] (10 µM)
Second: CC[C@@H]1C(=O)N(C)c2cnc(Nc3ccc(C(=O)NC4CCN(C)CC4)cc3OC)nc2N1C1CCCC1 (10 µM)
The SARS-CoV-2 infection rate of the first is higher: 105% for the first, 104% for the second.

First: COc1ccccc1N1CCN(CC(O)COc2cc(OC)c(OC)c(OC)c2)CC1 (stereo not given) [enciprazine] (10 µM)
Second: Cc1nc(N)sc1-c1ccnc(Nc2ccc(N3CCOCC3)cc2)n1 (0.833333 µM)
The SARS-CoV-2 infection rate of the first is higher: 110% for the first, 93% for the second.

First: Nc1sc2c(c1C(=O)c1ccc(Cl)cc1)CCCC2 (10 µM)
Second: CC1(C)C(=O)NC2=C1C(=O)C(=O)c1ccccc12 (0.833333 µM)
The SARS-CoV-2 infection rate of the first is lower: 96.5% for the first, 114% for the second.

In the case of `CC[C@@]1([C@H]2O[C@H]([C@H]3O[C@@](O)(CO)[C@H](C)C[C@@H]3C)C[C@H]2C)CC[C@H]([C@@]2(C)CC[C@]3(C[C@H](O)[C@@H](C)[C@@H]([C@H](C)[C@H](OC)[C@@H](C)C(=O)O)O3)O2)O1` (10 µM), the SARS-CoV-2 infection rate is reported as 39% (active).
`Nc1nc(N)c(N=O)c(OCC2CCCCC2)n1` (10 µM) was tested, and the SARS-CoV-2 infection rate was 54.5% (active).
